Laboratory results from PubChem BioAssay (NCATS).
“And” between values parts separate entries of the source, which are not always exact repeats. Identical values can stand only once. The source made the active and inactive calls. Entries that show only a call come without a potency. Unless noted, the call rests on the fitted dose curve; in most records, active means well fitted curve in the direction sought with a large enough effect; inconclusive means small, poorly fitted or top-dose-only effect, or another doubt; inactive means no such curve, though single readings can be large; an effect the other way counts as inactive or inconclusive.

Experiments:
[1] = target: Peroxisome proliferator-activated receptor gamma (Homo sapiens) (UniProt P37231); assay: qHTS assay for small molecule agonists of peroxisome proliferator-activated receptor gamma signaling (AID 588536; active means well fitted curve in the direction sought with a large enough effect in the signal ratio, with a control signal flat, not every such curve was filed as active; inconclusive means small, poorly fitted or top-dose-only effect, or effect the other way, or a change in a side signal; inactive means no such curve, though single readings can be large or run the other way; the % refers to the signal ratio)
In short: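 PPAR-gamma-UAS-bla HEK293 cells in medium with 1% charcoal/dextran-treated FBS were exposed to compounds for 16 h at 37 C. Beta-lactamase activity was read with CCF4 substrate (405 nm excitation, 460/530 nm emission).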

[2] = target: Vitamin D3 receptor (Homo sapiens) (UniProt P11473); assay: qHTS assay for small molecule agonists of vitamin D receptor signaling (AID 588543; calls by dose curve)
In short: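 VDR-UAS-bla HEK293T cells, 2000/well, 2% charcoal-stripped FBS; compound titration 16 h at 37 C; CCF4 beta-lactamase ratio read. Normalized to 50 nM 1-alpha,25-dihydroxyvitamin D3 (100%) and DMSO; Hill fit gives EC50, efficacy.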

[3] = target: Thyroid hormone receptor beta (Homo sapiens) (UniProt P10828); assay: qHTS assay for small molecule antagonists of thyroid hormone receptor beta signaling (AID 588547; active means well fitted inhibition curve with a large enough effect in the signal ratio, with a control signal flat, not every such curve was filed as active; inconclusive means small, poorly fitted or top-dose-only effect, or effect the other way, or a change in a side signal; the % refers to the signal ratio;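 further: cells stimulated with 0.4 nM T3 agonist during compound exposure; series mostly up to about 77 µM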); conditions: TR-UAS-bla HEK293, beta-lactamase ratio, antagonist mode, 18 h
In short: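 TR-UAS-bla GripTite HEK293 cells in 2% charcoal/dextran FBS medium were preincubated 4 h at 37 C, given compound (0.59 nM to 92 uM) plus 0.4 nM T3 (final) for 18 h, then CCF4 for 2 h at RT; Hill fit gave IC50.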

[4] = target: Nuclear receptor subfamily 1 group I member 2 (Rattus norvegicus) (UniProt Q9R1A7); assay: qHTS assay for small molecule activators of the rat pregnane X receptor (rPXR) signaling pathway (AID 651751; call rule not given here); conditions: rPXR reporter cells, luciferase (One-Glo), 24 h
[5] = qHTS assay for small molecule activators of the human pregnane X receptor (PXR) signaling pathway (AID 720659; call rule not given here)
[6] = target: Mitogen-activated protein kinase 10 (Mus musculus) (UniProt Q61831); assay: JNK3 AlphaScreen Assay (AID 530; active means well fitted curve in either direction with a large enough effect, not every such curve was filed as active; inconclusive means small, poorly fitted or top-dose-only effect, or another doubt;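 further: kinase came from lysate of stimulated human HepG2 cells; signal reports phosphorylation of biotinylated GST-cJun 1-79 at Ser73 with 10 µM ATP; series mostly up to about 57 µM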)
In short: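 JNK3 came from HepG2 lysates pre-activated with IL-1beta and TNF-alpha and phosphorylated biotinylated GST-cJun (1-79) at 10 uM ATP, pH 7.6, room temperature. Compounds were titrated. AlphaScreen signal used anti-phospho-cJun (Ser73) antibody.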

[7] = target: Cytochrome P450 3A4 (Homo sapiens) (UniProt P08684); assay: qHTS Assay for Inhibitors and Substrates of Cytochrome P450 3A4 (AID 884); further: nearly all actives have a fitted effect of over 50% in size; further: potency means the concentration at half of the fitted maximal effect
In short: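 20 nM human CYP3A4 with 25 uM Luciferin-PPXE (at KM) in 200 mM KPO4, preincubated 10 min with compound; NADPH regeneration started a 60 min RT reaction. Luciferin detected by luminescence, normalized to 57 uM ketoconazole as full inhibition.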

[8] = MultiTox-Fluor Cytotoxicity Assay - LYMP1-001 - Live Cells (AID 947); further: potency means the concentration at half of the fitted maximal effect
[9] = MultiTox-Fluor Cytotoxicity Assay - LYMP1-002 - Dead Cells (AID 960); further: nearly all actives have a fitted effect of over 60% in size; further: potency means the concentration at half of the fitted maximal effect
In short: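 Acute cytotoxicity in a human lymphoblastoid line is scored as rising dead-cell protease signal after 16 hr exposure at 37 C, measured fluorometrically (485/520).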

[10] = Cell Viability - LYMP2-004 (AID 966); further: nearly all actives have a fitted effect of over 65% in size; further: potency means the concentration at half of the fitted maximal effect
In short: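 Acute toxicity is scored as a concentration-dependent drop in intracellular ATP, quantified by luciferase luminescence, in human lymphoblastoid cells exposed to compound for 24 hr. AC50 derives from Hill-equation modelling.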

[11] = target: Estrogen receptor (Homo sapiens) (UniProt P03372); assay: qHTS assay for small molecule antagonists of estrogen receptor alpha signaling (AID 588513; active means well fitted curve in the direction sought with a large enough effect in the signal ratio, with a control signal flat, not every such curve was filed as active; inconclusive means small, poorly fitted or top-dose-only effect, or effect the other way, or a change in a side signal; inactive means no such curve, though single readings can be large or run the other way; the % refers to the signal ratio; further: potency means the concentration at half of the fitted maximal effect)
In short: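 ER-alpha-UAS-bla GripTite HEK 293 cells in 2% charcoal/dextran-treated FBS medium; compounds titrated (1:2, duplicate), then stimulated with 0.5 nM 17-beta-estradiol for 18 h at 37C. CCF4 beta-lactamase fluorescence; Hill-fit IC50 and efficacy.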

[12] = qHTS assay for small molecule agonists of retinoid X receptor alpha signaling (AID 588544; calls by dose curve); conditions: HEK293T RXRa-UAS-bla, beta-lactamase reporter, 18 h; 530 nm emission
[13] = target: Retinoic acid receptor RXR-alpha (Homo sapiens) (UniProt P19793); assay: as above
[14] = target: Voltage-gated inwardly rectifying potassium channel KCNH2 (Homo sapiens) (UniProt Q12809); assay: qHTS Assay for Small Molecule Inhibitors of the Human hERG Channel Activity (AID 588834);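 further: top concentration of the series differs between compounds; lower thallium flux fluorescence means stronger hERG block; nearly all actives have a fitted effect of over 50% in size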
In short: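 U2OS cells BacMam-transduced with hERG, 2000 cells/well, compound ~10 min at 37 °C before stimulation buffer. FluxOR thallium flux fluorescence read kinetically on FDSS; decrease indicates block; AC50 from Hill fits.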

[15] = qHTS assay for small molecule activators of the p53 signaling pathway (AID 651743; active means well fitted activation curve with a large enough effect in the signal ratio, not every such curve was filed as active; inconclusive means small, poorly fitted or top-dose-only effect, or a change in a side signal; the % refers to the signal ratio; further: series mostly up to about 92 µM); conditions: HCT-116 p53RE-bla, beta-lactamase FRET ratio, 16 h; activation: stronger effect = higher value
In short: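 p53RE-bla HCT-116 cells with a stably integrated beta-lactamase reporter under p53 response elements were plated, rested 5 hours at 37 C/5% CO2, then exposed to compounds in DMSO for 16 hours at 37 C. LiveBLAzer B/G FRET substrate was read after 2 hours at room temperature.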

[16] = qHTS assay for small molecule disruptors of the mitochondrial membrane potential - 1 hr assay (AID 651754; calls by dose curve; further: nearly all actives have a fitted effect of over 35% in size)
In short: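 Steps: seed HepG2 cells and let attach overnight; pin-transfer compound or vehicle; incubate 1 hr at 37C; add Mito-MPS dye for 30 min; read two-channel fluorescence for monomer and aggregate forms.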

[17] = qHTS assay for small molecule disruptors of the mitochondrial membrane potential - 5 hr assay (AID 651755; calls by dose curve; further: nearly all actives have a fitted effect of over 40% in size)
In short: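 HepG2 cells, attached overnight at 37C, were exposed to compound or DMSO for 5 hr at 37C, 5% CO2. Mito-MPS dye was then added for 30 min, and fluorescence read at 490/535 nm (monomers) and 540/590 nm (aggregates).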

[18] = target: Tumor necrosis factor (Homo sapiens) (UniProt P01375); assay: qHTS assay to identify small molecules that stimulate Tumor Necrosis Factor-alpha (TNF-alpha) secretion (AID 651757; active means well fitted curve in the direction sought with a large enough effect in the signal ratio; inconclusive means small, poorly fitted or top-dose-only effect, or a change in a side signal; inactive means no such curve, though single readings can be large or run the other way; the % refers to the signal ratio)
In short: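 Secreted TNF-alpha from compound-treated THP-1 cells (17 hrs, 37 C) was quantified with a homogeneous time-resolved fluorescence antibody assay.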

[19] = qHTS assay for small molecule antagonists of the retinoid-related orphan receptor gamma (ROR-gamma) signaling pathway - cell viability counter screen (AID 720652; active means well fitted curve in the direction sought with a large enough effect in the repeat runs; inconclusive means weak or mixed curves; inactive means no such curve, though single readings can be large; an effect the other way counts as inactive or inconclusive;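 further: CHO reporter cells with doxycycline-induced ROR-gamma expression; series mostly up to about 92 µM; compound exposure lasted 16 hr before ATP read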)
In short: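 Cytotoxicity is quantified via intracellular ATP (CellTiter-Glo luminescence) in doxycycline-induced CHO ROR response element-luciferase reporter cells treated with compound for 16 hr at 37 C, 5% CO2.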

[20] = target: Glucocorticoid receptor (Homo sapiens) (UniProt P04150); assay: qHTS assay for small molecule agonists of glucocorticoid receptor signaling (AID 588532; active means well fitted curve in the direction sought with a large enough effect in the signal ratio, with a control signal flat; inconclusive means small, poorly fitted or top-dose-only effect, or a change in a side signal; inactive means no such curve, though single readings can be large or run the other way; the % refers to the signal ratio); conditions: HeLa MMTV-bla, beta-lactamase ratio, agonist, 18 h; stronger effect = higher value; percent of dexamethasone control, DMSO zero
In short: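 Stimulation of a glucocorticoid response element-driven beta-lactamase gene was measured in HeLa cells. Responses were scaled between DMSO basal and 0.1 uM dexamethasone, then fitted for half-maximal stimulation.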

Vitamin D3 receptor (Homo sapiens), sequence (P11473 whole entry, looked up): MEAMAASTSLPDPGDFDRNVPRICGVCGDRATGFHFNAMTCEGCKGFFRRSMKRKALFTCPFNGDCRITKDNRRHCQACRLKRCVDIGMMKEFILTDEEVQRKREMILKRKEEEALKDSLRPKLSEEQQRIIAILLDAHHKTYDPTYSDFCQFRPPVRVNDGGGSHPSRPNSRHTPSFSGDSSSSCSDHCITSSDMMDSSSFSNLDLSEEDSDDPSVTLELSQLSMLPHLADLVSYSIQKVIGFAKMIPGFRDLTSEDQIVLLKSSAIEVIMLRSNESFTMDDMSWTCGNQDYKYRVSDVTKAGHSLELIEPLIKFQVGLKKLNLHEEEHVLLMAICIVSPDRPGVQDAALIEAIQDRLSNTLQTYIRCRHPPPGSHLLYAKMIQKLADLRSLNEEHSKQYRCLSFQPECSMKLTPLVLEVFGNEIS
Glucocorticoid receptor (Homo sapiens), sequence (P04150 whole entry, looked up): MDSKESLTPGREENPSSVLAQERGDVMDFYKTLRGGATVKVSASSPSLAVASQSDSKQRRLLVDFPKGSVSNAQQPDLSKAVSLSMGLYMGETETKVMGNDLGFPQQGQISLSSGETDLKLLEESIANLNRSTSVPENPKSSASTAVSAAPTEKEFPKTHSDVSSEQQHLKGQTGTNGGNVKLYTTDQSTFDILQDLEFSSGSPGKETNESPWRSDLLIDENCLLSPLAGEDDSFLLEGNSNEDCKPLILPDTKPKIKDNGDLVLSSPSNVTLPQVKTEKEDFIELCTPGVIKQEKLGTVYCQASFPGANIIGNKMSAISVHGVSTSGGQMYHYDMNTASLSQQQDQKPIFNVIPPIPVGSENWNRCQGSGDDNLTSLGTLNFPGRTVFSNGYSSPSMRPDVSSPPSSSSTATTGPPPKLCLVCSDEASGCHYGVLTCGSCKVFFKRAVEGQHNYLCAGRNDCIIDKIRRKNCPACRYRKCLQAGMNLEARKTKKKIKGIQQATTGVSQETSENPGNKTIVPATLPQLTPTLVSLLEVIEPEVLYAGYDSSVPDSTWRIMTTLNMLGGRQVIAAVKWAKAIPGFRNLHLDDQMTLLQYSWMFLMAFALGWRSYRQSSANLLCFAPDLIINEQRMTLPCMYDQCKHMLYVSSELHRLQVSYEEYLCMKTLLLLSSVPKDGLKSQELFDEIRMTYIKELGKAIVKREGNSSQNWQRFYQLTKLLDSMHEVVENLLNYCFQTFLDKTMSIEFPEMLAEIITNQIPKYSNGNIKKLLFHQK
Tumor necrosis factor (Homo sapiens), sequence (P01375 whole entry, looked up): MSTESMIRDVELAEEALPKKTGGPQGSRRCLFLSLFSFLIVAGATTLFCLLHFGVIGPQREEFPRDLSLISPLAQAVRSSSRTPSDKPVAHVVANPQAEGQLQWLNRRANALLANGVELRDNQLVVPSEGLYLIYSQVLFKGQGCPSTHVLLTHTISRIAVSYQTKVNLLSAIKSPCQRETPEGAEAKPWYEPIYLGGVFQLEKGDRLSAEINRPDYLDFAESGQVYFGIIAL
Cytochrome P450 3A4 (Homo sapiens), sequence (P08684 whole entry, looked up): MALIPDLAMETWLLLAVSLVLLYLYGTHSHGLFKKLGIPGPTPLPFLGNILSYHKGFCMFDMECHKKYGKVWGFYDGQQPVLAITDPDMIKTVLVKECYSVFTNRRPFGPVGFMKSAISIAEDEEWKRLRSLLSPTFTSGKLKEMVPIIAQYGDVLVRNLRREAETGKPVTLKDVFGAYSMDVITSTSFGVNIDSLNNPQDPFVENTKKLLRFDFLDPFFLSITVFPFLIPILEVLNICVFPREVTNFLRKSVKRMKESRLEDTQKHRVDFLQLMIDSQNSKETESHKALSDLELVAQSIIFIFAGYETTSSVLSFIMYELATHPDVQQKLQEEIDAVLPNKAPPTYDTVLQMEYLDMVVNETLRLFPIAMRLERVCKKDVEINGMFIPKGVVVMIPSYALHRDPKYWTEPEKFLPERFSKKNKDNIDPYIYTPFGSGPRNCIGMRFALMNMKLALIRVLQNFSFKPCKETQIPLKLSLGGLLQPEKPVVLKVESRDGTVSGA
Nuclear receptor subfamily 1 group I member 2 (Rattus norvegicus), sequence (Q9R1A7 whole entry, looked up): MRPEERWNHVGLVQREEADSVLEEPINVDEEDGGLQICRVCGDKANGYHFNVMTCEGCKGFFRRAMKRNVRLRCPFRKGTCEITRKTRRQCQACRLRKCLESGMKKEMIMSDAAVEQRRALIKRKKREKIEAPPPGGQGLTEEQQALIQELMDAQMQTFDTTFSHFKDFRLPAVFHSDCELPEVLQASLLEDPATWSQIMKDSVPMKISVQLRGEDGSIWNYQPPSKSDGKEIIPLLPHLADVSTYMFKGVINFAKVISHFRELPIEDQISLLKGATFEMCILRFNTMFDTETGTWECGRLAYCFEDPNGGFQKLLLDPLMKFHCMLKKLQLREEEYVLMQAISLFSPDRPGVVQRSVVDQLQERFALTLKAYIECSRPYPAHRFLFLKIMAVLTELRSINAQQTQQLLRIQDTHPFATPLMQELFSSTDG
Thyroid hormone receptor beta (Homo sapiens), sequence (P10828 whole entry, looked up): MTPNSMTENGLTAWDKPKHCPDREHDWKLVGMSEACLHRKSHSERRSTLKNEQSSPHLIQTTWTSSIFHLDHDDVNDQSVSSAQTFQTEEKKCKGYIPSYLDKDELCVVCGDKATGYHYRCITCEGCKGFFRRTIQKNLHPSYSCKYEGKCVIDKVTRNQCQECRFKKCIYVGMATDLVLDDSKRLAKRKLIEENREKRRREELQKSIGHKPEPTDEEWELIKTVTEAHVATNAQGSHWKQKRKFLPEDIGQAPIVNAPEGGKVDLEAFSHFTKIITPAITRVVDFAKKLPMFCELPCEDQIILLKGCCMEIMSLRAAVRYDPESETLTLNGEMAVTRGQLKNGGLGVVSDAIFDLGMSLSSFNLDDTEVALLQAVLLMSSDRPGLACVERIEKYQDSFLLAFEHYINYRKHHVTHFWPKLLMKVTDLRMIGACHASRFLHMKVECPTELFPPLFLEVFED
Estrogen receptor (Homo sapiens), sequence (P03372 whole entry, looked up): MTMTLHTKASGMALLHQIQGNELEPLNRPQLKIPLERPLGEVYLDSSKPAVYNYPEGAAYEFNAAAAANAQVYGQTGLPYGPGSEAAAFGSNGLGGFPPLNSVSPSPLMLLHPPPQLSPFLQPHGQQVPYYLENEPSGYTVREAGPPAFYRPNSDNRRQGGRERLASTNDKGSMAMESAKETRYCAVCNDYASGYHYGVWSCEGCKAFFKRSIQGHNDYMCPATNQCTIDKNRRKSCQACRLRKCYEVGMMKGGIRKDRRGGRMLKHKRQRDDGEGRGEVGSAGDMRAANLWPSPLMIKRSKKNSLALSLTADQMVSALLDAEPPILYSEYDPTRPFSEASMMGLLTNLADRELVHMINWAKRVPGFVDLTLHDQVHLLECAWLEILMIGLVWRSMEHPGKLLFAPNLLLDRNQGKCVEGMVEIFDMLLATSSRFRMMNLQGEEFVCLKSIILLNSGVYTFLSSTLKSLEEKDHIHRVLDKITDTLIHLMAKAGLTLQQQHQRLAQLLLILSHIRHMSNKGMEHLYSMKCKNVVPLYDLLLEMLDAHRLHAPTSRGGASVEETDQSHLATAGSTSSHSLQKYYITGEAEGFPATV
Peroxisome proliferator-activated receptor gamma (Homo sapiens), sequence (P37231 whole entry, looked up): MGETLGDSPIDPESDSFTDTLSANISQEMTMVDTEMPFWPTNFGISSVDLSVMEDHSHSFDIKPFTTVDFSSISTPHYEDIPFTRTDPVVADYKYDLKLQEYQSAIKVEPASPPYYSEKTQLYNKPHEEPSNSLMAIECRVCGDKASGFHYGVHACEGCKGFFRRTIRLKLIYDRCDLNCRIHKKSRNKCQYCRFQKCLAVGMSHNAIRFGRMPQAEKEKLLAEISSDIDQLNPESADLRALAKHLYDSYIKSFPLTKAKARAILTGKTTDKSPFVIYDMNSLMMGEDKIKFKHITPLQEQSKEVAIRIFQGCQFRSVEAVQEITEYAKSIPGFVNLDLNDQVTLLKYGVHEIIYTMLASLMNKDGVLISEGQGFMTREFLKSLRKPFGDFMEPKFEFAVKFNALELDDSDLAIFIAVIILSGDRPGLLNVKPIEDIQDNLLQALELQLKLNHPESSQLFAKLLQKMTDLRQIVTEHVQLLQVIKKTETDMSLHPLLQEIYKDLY
Retinoic acid receptor RXR-alpha (Homo sapiens), sequence (P19793 whole entry, looked up): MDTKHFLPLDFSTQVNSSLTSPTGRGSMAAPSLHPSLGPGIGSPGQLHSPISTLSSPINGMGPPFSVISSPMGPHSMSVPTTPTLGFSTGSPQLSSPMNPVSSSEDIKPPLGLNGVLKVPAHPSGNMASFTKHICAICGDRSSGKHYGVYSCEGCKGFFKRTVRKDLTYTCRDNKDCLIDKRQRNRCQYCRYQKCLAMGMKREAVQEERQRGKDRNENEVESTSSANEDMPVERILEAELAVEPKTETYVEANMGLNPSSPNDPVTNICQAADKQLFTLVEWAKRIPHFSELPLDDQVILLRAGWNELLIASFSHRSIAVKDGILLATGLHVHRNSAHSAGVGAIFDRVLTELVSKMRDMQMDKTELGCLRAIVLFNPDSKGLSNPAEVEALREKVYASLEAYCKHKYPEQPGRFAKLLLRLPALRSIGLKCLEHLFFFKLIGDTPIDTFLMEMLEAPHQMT

| Structure (SMILES) | outcome [1] | outcome [2] | activity change % (negative = inhibition) [3] | max response [4] | outcome [5] | Potency [6] | Potency [7] | Potency [8] | Potency [9] | Potency [10] | Potency [11] | max response [12] | outcome [13] | Potency [14] | activation [15] | Potency [16] | Potency [17] | outcome [18] | Potency [19] | activation [20] |
| --- | --- | --- | --- | --- | --- | --- | --- | --- | --- | --- | --- | --- | --- | --- | --- | --- | --- | --- | --- | --- |
| CCCCCCCCOC(=O)c1cc(O)c(O)c(O)c1 | inactive | inactive | -6.19% (inactive) | -0.212% (inactive) | inactive |  |  |  |  |  |  |  |  |  |  |  |  |  |  |  |
| COc1ccc2[nH]cc(CCNc3ncncc3-c3ccccc3C(F)(F)F)c2c1 |  |  |  |  |  | inactive | 0.251 µM (active) |  |  |  |  |  |  |  |  |  |  |  |  |  |
| Cc1cccc([N+](=O)[O-])c1C | inactive | inactive | -0.0299% (inactive) and -1.89% (inactive) | 1.82% (inactive) and -0.351% (inactive) | inactive | inactive | inactive | inactive | inactive | inactive | inactive | -8% and -5.71% | inactive | inactive | -0.524% (inactive) and 0.427% (inactive) | inactive | inactive | inactive | inactive |  |
| Cc1c(N=C=O)cccc1N=C=O | inactive | inactive | 2.21% (inactive) and -0.0232% (inactive) | -1.26% (inactive) and -0.744% (inactive) | inactive | inactive |  | inactive | inactive | inactive | inactive | -9.85% and -4.8% | inactive | inactive | -0.524% (inactive) and 6.01% (inactive) |  | inactive | inactive | inactive | -8.06% (inactive) and -0.129% (inactive) |
| COC(=O)c1ccc(C)cc1 |  | inactive | -22.1% (inactive) and -12.5% (inactive) | 1.84% (inactive) and -0.952% (inactive) | inactive | inactive | inactive | inactive |  | inactive | inactive | 8.76% and -8.45% | inactive | inactive | 2.24% (inactive) and -1.53% (inactive) | inactive | inactive | inactive | inactive | -15.8% (inactive) |
| C=CCOC(=O)c1ccccc1C(=O)OCC=C | inactive |  | -9.14% (inactive) and 1.91% (inactive) | -2.3% (inactive) and 1.03% (inactive) | inactive | inactive |  | inactive |  | inactive | inactive | -9.89% and -14.8% | inactive | inactive | -0.242% (inactive) and -1.19% (inactive) | inactive | inactive | inactive | inactive |  |
| C=CC(=O)OCCOCCOCCOCCOC(=O)C=C |  | inactive |  |  | inactive | inactive | inactive | 31.6 µM (active) and 39.8 µM (active) | 20 µM (active) and 25.1 µM (active) | 7.94 µM (active) and 12.6 µM (active) | 39.8 µM [inconclusive] (active) |  |  | inactive | 28.9% (inactive) and 15.6% (inactive) | inactive | inactive | inactive | inactive | -5.18% (inactive) |
| COCCn1c(=O)c(-c2cccs2)nc2cnc(N3CCNCC3)nc21 |  |  |  |  |  | inactive |  |  |  |  |  |  |  |  |  |  |  |  |  |  |
| CN(C)C=O | inactive |  | -4.62% (inactive) and -13.9% (inactive) and 12% (inactive) | 4.41% (inactive) and 5.29% (inactive) and 1.77% (inactive) | inactive | inactive | inactive |  | inactive | inactive | inactive |  |  | inactive | -4.49% (inactive) and -0.185% (inactive) and 0.579% (inactive) |  |  | inactive | inactive |  |
| C1OCOCO1 | inactive |  | 5.08% (inactive) | -2.23% (inactive) | inactive |  | inactive | inactive | inactive | inactive |  | -5.21% | inactive | inactive | -3.32% (inactive) | inactive | inactive | inactive | inactive | 3.41% (inactive) |
| OCCNCCO |  | inactive |  |  | inactive |  | inactive | inactive | inactive | inactive | inactive | -28.3% and -18.3% | inactive | inactive |  | inactive | inactive | inactive | inactive | -6.89% (inactive) and -4.55% (inactive) |
| CCCN(CCC)C(=O)SCC | inactive | inactive | 0.19% (inactive) and 8.86% (inactive) | 5.19% (inactive) and 0.741% (inactive) | inactive | inactive | inactive | inactive | inactive | inactive | inactive | -2.35% and -18.5% | inactive | inactive | 0.439% (inactive) and 11.8% (inactive) |  | inactive | inactive | inactive | 1.32% (inactive) and 12.8% (inactive) |
| ClCCCl | inactive | inactive | 4.14% (inactive) and 2.63% (inactive) and 8.67% (inactive) | 1.44% (inactive) and 0.0885% (inactive) and 1.57% (inactive) | inactive | inactive | inactive | inactive | inactive | inactive | inactive | -4.78% and -12% and 1.75% | inactive | inactive | 0.154% (inactive) and -1.95% (inactive) and -0.964% (inactive) | inactive | inactive | inactive | inactive | -0.189% (inactive) and 0.123% (inactive) and 2.5% (inactive) |
